Measurements: PubChem BioAssay AID602262 (National Center for Advancing Translational Sciences (NCATS), 2012)

Experiment: qHTS Assay for Agonists of the Relaxin Receptor RXFP1: V1B SAR
Settings: HEK293 V1B cells, cAMP TR-FRET, 30 min; series mostly up to 78.1 µM; activation: at the top concentration; active means well fitted curve in the direction sought with a large enough effect; inactive means no such curve, though single readings can be large or run the other way
Excerpt: The relaxin hormone is involved in the variety of biological functions in normal tissues and diseases. The role of relaxin is well-established in female reproduction and parturition, mammary gland and endometrial development, maintenance of myometrial quiescence during pregnancy. Relaxin signaling through its G protein-coupled receptor (GPCR) RXFP1 results in ECM remodeling through regulation of collagen deposition, cell invasiveness, proliferation and overall tissue homeostasis. […] Recombinant human relaxin (rhRlx) is currently being tested in clinical trials as a protective agent in congestive heart failure, in treating severe preeclampsia, and as an anti-fibrotic agent in systemic sclerosis. Upon relaxin binding RXFP1 activation leads to the activation of adenylate cyclase (AC) via Gs. cAMP will activate PKA, which phosphorylates many signaling proteins. Thus, detection of cAMP increase is an easy and reliable indication of relaxin receptor activation. To screen for agonists of the relaxin receptor, a HEK293T cell line stably transfected with RXFP1 was used. RXFP1 activation was assayed by changes in cAMP levels as detected with a time-resolved fluorescence energy transfer (TR-FRET) cAMP detection kit. This assay measures activation of a cell expressing V1B, another GPCR targeted by relaxin, to determine the selectivity of compounds for RXFP1. NIH Chemical Genomics Center [NCGC] NIH Molecular Libraries Probe Production Centers Network [MLPCN] MLPCN Grant: R03 MH085705-01A1 Assay Submitter (PI): Alexander Agoulnik
This is a cell-based assay for cAMP second messenger response to screen for agonists of the RXFP2 receptor. The assay was conducted in the presence of a PDE4 inhibitor (Ro 20174). The cells were lysed and the cAMP levels were measured with a TR-FRET cAMP kit. Presence of cAMP in the cell lysate disrupts binding between the cryptate-labeled anti-cAMP and d2-labeled cAMP pair, leading to a decrease in the TR-FRET signal. Data were normalized to the controls for basal activity (buffer only) and 100% activity (29 nM porcine relaxin). The EC50 values were determined from concentration-response data modeled with the standard Hill equation 1536-well assay protocol for the HEK293 V1B cAMP assay: (1) Add 3 ul HEK293 RXFP2 cell culture. 2000 cells/well in DMEM/F12, 10% FBS, 1x Pen/Strep (dispensed offline with MultiDrop Combi). (2) Incubate 16-24 hr at 37C, 5% CO2. (3) Add 1 ul 400uM Ro20174 in DPBS, 0.05% BSA, 0.005% Tween 20. (3) Add 23 nl compounds in DMSO solution. Final concentration was 0.5 - 58 uM. (4) Incubate 30 min at 37C, 5% CO2. (5) Add 1 ul cAMP-d2 in lysis buffer (HTRF cAMP HiRange kit, CisBio). (6) Add 1 ul anti-cAMP antibody-cryptate in lysis buffer (HTRF cAMP HiRange kit, CisBio). (7) Incubate 30 min at room temperature. (6) Detect the assay plate in a ViewLux plate reader (PerkinElmer) with Ex=320 nm, Em1=615 nm and Em2=665 nm. Keywords: relaxin, RXFP1, RXFP2, G-protein coupled receptor, cAMP, agonist, high throughput screening, MLSMR, MLSCN, NIH Roadmap, qHTS and NCGC

activation, inactive:
CCOc1ccccc1C(=O)Nc1ncccc1C(=O)Nc1cccc(S(=O)(=O)C(F)(F)F)c1 2.36%
COc1ccccc1C(=O)N(C)c1ccccc1C(=O)N(C)c1cccc(C(F)(F)F)c1 -1.13%
COc1ccc(C(=O)Nc2ccccc2C(=O)Nc2cccc(C(F)(F)F)c2)cc1 3.66%
CCCCC(=O)Nc1ccccc1C(=O)Nc1cccc(C(F)(F)F)c1 -2.71%
O=C(Nc1cccc(C(F)(F)F)c1)c1ccccc1NC(=O)C1CC1 8.37%
CCC(CC)C(=O)Nc1ccccc1C(=O)Nc1cccc(C(F)(F)F)c1 1.55%
CCOc1ccccc1C(=O)Nc1cnccc1C(=O)Nc1cccc(S(=O)(=O)C(F)(F)F)c1 2.84%
COCCOc1ccccc1C(=O)Nc1ccccc1C(=O)Nc1cccc(C(F)(F)F)c1 -2.02%
O=C(Nc1ccccc1C(=O)Nc1cccc(C(F)(F)F)c1)c1ccccc1Cl 3.73%
COc1cccc(NC(=O)c2ccccc2NC(=O)C2CCCCC2)c1 -6.38%
O=C(Nc1ccccc1)c1ccccc1NC(=O)C1CCCCC1 -1.89%
CCCCOc1ccccc1C(=O)Nc1ccccc1C(=O)Nc1cccc(S(=O)(=O)C(F)(F)F)c1 -0.668%
COc1ccccc1-c1ccccc1C(=O)Nc1cccc(C(F)(F)F)c1 3.5%
COc1ccccc1C(=O)N(C)c1ccccc1C(=O)Nc1cccc(C(F)(F)F)c1 -2.85%
CN(C)CCOc1ccccc1C(=O)Nc1ccccc1C(=O)Nc1cccc(C(F)(F)F)c1 1.12%
CC(C)Oc1ccccc1C(=O)Nc1ccccc1C(=O)Nc1cccc(C(F)(F)F)c1 -5.45%
CCOc1ccccc1C(=O)Nc1ccncc1C(=O)Nc1cccc(S(=O)(=O)C(F)(F)F)c1 4.28%
Cc1ccccc1NC(=O)c1ccccc1NC(=O)C1CCCCC1 -4.45%
COc1ccccc1CNc1ccccc1C(=O)Nc1cccc(C(F)(F)F)c1 1.52%
O=C(NCc1ccco1)c1ccccc1NC(=O)c1ccccc1NC(=O)C1CCCCC1 5.67%
COc1ccccc1C(=O)Nc1ccc(C(=O)Nc2cccc(C(F)(F)F)c2)cc1 -3.39%
Cc1ccccc1C(=O)Nc1ccccc1C(=O)Nc1cccc(C(F)(F)F)c1 -2.4%
CSc1cccc(NC(=O)c2ccccc2NC(=O)C2CCCCC2)c1 3.22%
O=C(Nc1cccc([N+](=O)[O-])c1)c1ccccc1NC(=O)C1CCCCC1 1.46%
CC(C)Oc1ccccc1C(=O)Nc1ccccc1C(=O)Nc1cccc(S(=O)(=O)C(F)(F)F)c1 -0.72%
O=C(Nc1cccc(C(F)(F)F)c1)c1ccccc1NC(=O)c1ccccc1OC(F)(F)F 2.56%
